Laboratory results taken from PubChem BioAssay (NCATS).
Inconclusive results are not listed. Calls of active or inactive are those of the source. Calls follow the shape of the dose curve; as a rule, active = well fitted inhibition curve with a large enough effect; inconclusive = small, poorly fitted or top-dose-only effect; inactive = no such curve, though single readings can be large or run the other way.

Experiment: qHTS for Inhibitors of the Aldehyde Dehydrogenase Family (ALDH1A2, ALDH1A3, ALDH2, ALDH3A1) (AID 2061307); also: nearly all actives have a fitted effect of over 50% in size; as to Potency: test system not described further here
Conditions: ALDH inhibition qHTS; series mostly up to 50.3 µM; activity change, negative = inhibition: at the top concentration
% is scaled to controls: 0 for no effect and ±100 for the full control effect; potency is read from the fitted curve at half-maximal effect.

Activity change, negative = inhibition, inactive:
O=C(Nc1cccc(C(F)(F)F)c1)c1ccccc1NCc1cccc(C(F)(F)F)c1 2.71%
N#CC1CCN(c2nc(Br)cs2)CC1 -9.32%
Cc1ccccc1C(=O)n1ccc2cc(-c3cccc(NC(=O)Cc4ccccc4)n3)cnc21 -20.7%
O=C(Nc1ccn[nH]1)c1ccn(-c2cccc(F)c2)n1 -23.3% [at 34.4 µM]
Cc1c(P(=S)(c2ccccc2)c2ccccc2)[n+]2ccccc2n1C/C=C/c1ccc(Br)cc1 70.8%
Cc1cccc(C)c1Nc1c(-c2ccccn2)nc2ccc(Cl)cn12 -2.05%
COc1ccc(-c2nnc(SCC(=O)Nc3ccc(C(C)=O)cc3)o2)cc1 0%
Oc1ccc(N2CCN(Cc3ccc(OCCCN4CCCCC4)cc3)CC2)cc1 -1.76%
CC(C)(C)NC(=O)c1ccc(NC(=O)c2cn(-c3ccccc3)nc2-c2cccnc2)cc1 -29.1% [at 34.4 µM]
Cc1cc(=O)n2[nH]c(NC(=O)c3ccccc3)nc2n1 -36%
COc1ccccc1-c1noc(CNc2cccc(C#N)c2)n1 -37.6% [at 34.4 µM]
O=C(O)c1cccc(S(=O)(=O)N2CCC(n3nnc4cc(C(F)(F)F)ccc43)CC2)c1 -11.3%
COCCN(C)S(=O)(=O)c1ccc(NC(=O)c2ccc(CN3CCc4ccccc4C3)cc2)cc1 -20%
O=C(Nc1cccc(C(F)(F)F)c1)c1ccccc1NCc1ccccc1 -16%
COc1ccc(F)cc1NC(=O)Cc1csc(-c2ccccc2Cl)n1 -58.1% [at 34.4 µM]
Cc1ccc(NS(=O)(=O)c2cc(N[C@@H](C)CO)cc3c2NC(=O)CC3)cc1C -24.9%
COc1cccc(N2CCN(C(=O)c3ccc4c(c3)N(C)C3CCCCCN3C4=O)CC2)c1 (stereo not given) -29.9% [at 34.4 µM]
O=C(Nc1nc2ccccc2c(=O)s1)c1ccc(F)cc1Cl -24%
Cc1c2c(=O)n(-c3ccccc3)[nH]c2cc(=O)n1CCN1CCOCC1 11.6%
CNC(=O)c1cc(-c2ccc(N3CCOCC3)cc2)cc2c1OCCN2Cc1cccnc1 0% [at 34.4 µM]
CCc1ccc(NC(=O)c2cc3c(=O)n(Cc4cccnc4)ccc3nc2C)cc1 -73.7% [at 34.4 µM]
COc1ccc(-c2cc(C(=O)Nc3ccc(C(N)=O)cc3F)sc2C)cc1 0% [at 34.4 µM]
CC(C)(C)CNc1ncnc2ccc(-c3ccc4c(c3)OCO4)cc12 88.6%
COc1ccc(-c2cc(=O)n(-c3nc(C(=O)O)cs3)[nH]2)cc1 -8.63%
O=C(c1cnc(N2CCCCC2)c2ccccc12)N1CCN(c2ccc(Cl)cc2)CC1 -3.27%
c1ccc(CN2CCN(c3nccc(-c4ccncc4)n3)CC2)nc1 -59.1% [at 34.4 µM]
COc1c(F)cc2[nH]c(C(=O)O)cc2c1F -12.3%
O=C(c1ccco1)N1CCN(Cc2nc3ccccc3c(=O)n2-c2ccccc2C(F)(F)F)CC1 -22.8%
Cc1ccccc1OCC(O)Cn1c(NCc2ccccc2)nc2c1c(=O)n(C)c(=O)n2C (stereo not given) -26.5%
C[S+](=O)([O-])c1ccc(-c2nnc3ccc(C(=O)NCc4cccs4)cn23)cc1 -9.17% [at 34.4 µM]
CCOc1ccccc1NC(=O)c1nn(-c2ccc(OC)cc2)c(=O)c2c1c1ccccc1n2C -4.51% [at 34.4 µM]

Potency, active:
Cc1ccc(-c2cc(C(=O)O)c3cccc(C)c3n2)cc1 7.12 µM
CCN(CC)S(=O)(=O)c1cccc(NC(=O)CNc2cccc(S(=O)(=O)N3CCOCC3)c2)c1 10 µM
Cc1c(P(=S)(c2ccccc2)c2ccccc2)[n+]2ccccc2n1C/C=C/c1ccc(C(F)(F)F)cc1 7.94 µM
CCN1C(=O)c2ccccc2S(=O)c2ccc(C(=O)NCc3ccccc3Cl)cc21 (stereo not given) 12.7 µM
Nc1nc2c(s1)C(c1ccc(F)cc1Cl)CC(=O)N2 (stereo not given) 4 µM
O=C(N/N=C/c1ccc(Sc2nc3ccccc3s2)o1)c1cccc(F)c1 0.896 µM
Fc1ccc(Cn2cnc3ccccc32)cc1F 12.7 µM
Cc1ccc(C)n1-c1sccc1C#N 7.12 µM
O=C(Nc1ccccc1F)c1nc(S(=O)(=O)Cc2ccccc2F)ncc1Cl 3.16 µM
